The source made the active and inactive calls.
How the values were obtained:
[1] = test system: Human papillomavirus type 1a protein E7 (residues 44-93); test: small molecules binding HPV E7 44-93 – biochemical, small-molecule microarray, residues 44-93, 635 nm fluorescence, primary screen (AID 1108); conditions: fluorescence 635 nm, higher = more signal;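 further: E7 fragment applied at 1 µg/mL in TBST for 1 h at 4 C; score combines spot fluorescence with its signal to noise ratio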
[2] = hepatitis C replication reporter changes, two-sided – Huh7 cells, luciferase reporter, HCV replication inhibitor project, primary screen (AID 1109); conditions: Huh7 HCV replicon luciferase reporter, 48 h; higher = more signal;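 further: huh7 hepatoma cells harbouring a luciferase neomycin HCV replicon reporter; luciferase luminescence as measure of HCV replicon replication; test concentration not given here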
[3] = target: Left-right determination factor 2 (Homo sapiens) (UniProt O00292); test: small molecules binding LEFTY2 protein – biochemical, small-molecule microarray, 635 nm fluorescence scan, primary screen (AID 1110); conditions: higher = more signal
Sequence of Left-right determination factor 2 (Homo sapiens) (O00292 whole entry, looked up): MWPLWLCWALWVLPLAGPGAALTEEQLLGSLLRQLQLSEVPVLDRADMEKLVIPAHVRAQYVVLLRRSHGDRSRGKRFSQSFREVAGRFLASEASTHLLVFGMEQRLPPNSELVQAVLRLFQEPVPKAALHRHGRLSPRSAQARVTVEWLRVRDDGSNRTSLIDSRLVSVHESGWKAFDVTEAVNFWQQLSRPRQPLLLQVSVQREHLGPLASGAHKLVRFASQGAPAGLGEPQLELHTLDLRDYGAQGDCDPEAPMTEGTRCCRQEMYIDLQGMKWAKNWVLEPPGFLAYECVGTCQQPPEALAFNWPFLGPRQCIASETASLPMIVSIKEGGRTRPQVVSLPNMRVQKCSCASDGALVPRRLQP

[4] = target: Calmodulin-1 (Homo sapiens) (UniProt P0DP23); test: small molecules binding calmodulin-1 with EGTA – biochemical, small-molecule microarray, Cy5-labelled CALM1, profiling panel (AID 1111); conditions: Cy5-CALM1 binding fluorescence, higher = more signal;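 further: labelled calmodulin applied in Tris saline Tween buffer holding calcium plus EGTA and DTT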
[5] = target: Calmodulin-1 (Homo sapiens) (UniProt P0DP23); test: small molecules binding Ca-loaded calmodulin-1 – biochemical, small-molecule microarray, Cy5-labelled CALM1, plus calcium, artefact control for SMM control-protein annotation, profiling panel (AID 1112); conditions: Cy5-CALM1 binding fluorescence, higher = more signal;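 further: score merges spot fluorescence with signal to noise from triplicate slides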
[6] = probe aWnt5a binding to arrayed compounds – biochemical, biotinylated probe, 635/667 nm fluorescence, primary screen (AID 1113); conditions: small-molecule microarray, higher = more signal;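 further: score merges 667 nm fluorescence intensity with signal-to-noise per printed feature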
[7] = probe aShh binding to arrayed compounds – biochemical, biotinylated probe, 635/667 nm fluorescence, primary screen (AID 1114); conditions: small-molecule microarray, higher = more signal;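 further: probe is biotin-labelled aShh protein from a stem cell growth factor screen; measures binding of labelled protein to compounds printed on the slide; score merges feature fluorescence at 667 nm with signal-to-noise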
[8] = probe aNog binding to arrayed compounds – biochemical, biotinylated probe, 635/667 nm fluorescence, primary screen (AID 1115); conditions: small-molecule microarray, higher = more signal;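 further: probe is biotinylated aNog protein used at 0.15 µg/mL for 1 h at 4 C; z-score combines 667 nm fluorescence of each spot with its signal to noise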
[9] = target: Torsin-1A-interacting protein 1 (Homo sapiens) (UniProt Q5JTV8); test: compound microarray binding of lysate hLAP1 – cell lysate, small-molecule microarray, COS7 lysate, 635/667 nm fluorescence, primary screen (AID 1116); conditions: 635 nm fluorescence, higher = more signal
Sequence of Torsin-1A-interacting protein 1 (Homo sapiens) (Q5JTV8 whole entry, looked up): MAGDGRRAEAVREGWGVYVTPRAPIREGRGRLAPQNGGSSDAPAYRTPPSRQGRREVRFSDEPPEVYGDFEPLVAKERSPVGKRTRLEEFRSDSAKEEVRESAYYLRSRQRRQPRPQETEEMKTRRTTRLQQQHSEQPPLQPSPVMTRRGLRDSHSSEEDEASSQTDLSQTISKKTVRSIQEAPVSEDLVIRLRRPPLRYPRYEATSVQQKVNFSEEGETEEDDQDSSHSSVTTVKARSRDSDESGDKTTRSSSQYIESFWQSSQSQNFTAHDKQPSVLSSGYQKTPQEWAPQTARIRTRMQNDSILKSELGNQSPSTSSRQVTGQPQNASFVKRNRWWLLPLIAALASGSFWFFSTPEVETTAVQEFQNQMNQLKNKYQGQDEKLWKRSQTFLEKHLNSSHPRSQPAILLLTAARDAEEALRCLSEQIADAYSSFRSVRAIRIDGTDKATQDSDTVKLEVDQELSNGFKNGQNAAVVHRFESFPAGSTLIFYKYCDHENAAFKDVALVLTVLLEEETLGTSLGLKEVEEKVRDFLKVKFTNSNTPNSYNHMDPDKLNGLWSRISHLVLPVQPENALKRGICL

[10] = target: Alpha-bungarotoxin (Bungarus multicinctus) (UniProt P60615); test: compounds binding labelled alpha-BTX control protein – biochemical, small-molecule microarray, Alexa647 label, 635/667 nm fluorescence, artefact control for SMM control protein annotation, profiling panel (AID 1117); conditions: alpha-BTX-A647 binding fluorescence, higher = more signal
Sequence of Alpha-bungarotoxin (Bungarus multicinctus) (P60615 whole entry, looked up): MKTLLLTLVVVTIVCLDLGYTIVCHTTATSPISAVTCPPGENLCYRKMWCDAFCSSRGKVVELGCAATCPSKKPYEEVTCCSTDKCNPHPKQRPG

[11] = target: Albumin (Bos taurus) (UniProt P02769); test: compounds binding labelled BSA control protein – biochemical, small-molecule microarray, Alexa647 label, 635/667 nm fluorescence, artefact control for SMM control protein annotation, profiling panel (AID 1118); conditions: BSA-A647 binding, fluorescence 635 nm, higher = more signal;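 further: score merges 667 nm emission intensity and signal-to-noise per printed compound spot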
Sequence of Albumin (Bos taurus) (P02769 whole entry, looked up): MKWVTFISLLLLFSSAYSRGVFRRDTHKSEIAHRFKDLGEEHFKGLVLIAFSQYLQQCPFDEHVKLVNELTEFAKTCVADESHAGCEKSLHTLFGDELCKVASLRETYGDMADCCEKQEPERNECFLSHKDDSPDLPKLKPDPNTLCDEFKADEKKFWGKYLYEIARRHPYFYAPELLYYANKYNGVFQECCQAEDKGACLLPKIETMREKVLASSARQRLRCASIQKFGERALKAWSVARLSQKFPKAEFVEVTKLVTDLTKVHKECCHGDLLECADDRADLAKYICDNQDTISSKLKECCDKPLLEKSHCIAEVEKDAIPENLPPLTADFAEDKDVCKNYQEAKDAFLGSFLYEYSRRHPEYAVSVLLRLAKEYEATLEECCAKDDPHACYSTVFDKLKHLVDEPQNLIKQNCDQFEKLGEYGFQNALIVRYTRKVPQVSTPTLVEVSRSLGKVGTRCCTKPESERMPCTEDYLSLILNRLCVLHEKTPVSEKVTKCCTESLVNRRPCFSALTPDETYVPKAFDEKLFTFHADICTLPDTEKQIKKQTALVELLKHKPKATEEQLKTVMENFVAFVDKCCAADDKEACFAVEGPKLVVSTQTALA

[12] = probe aXIP binding to arrayed compounds – biochemical, NeuroSMM set, 635/667 nm fluorescence, primary screen (AID 1119); conditions: small-molecule microarray, higher = more signal, called active from +8 up or from −8 down;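 further: probe is the protein aXip251-270 applied at 1 µg/mL to compound-printed slides; binding of probe to printed compounds measured as 667 nm fluorescence plus signal to noise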
[13] = probe aNOTCH3 binding on compound microarray – biochemical, small-molecule microarray, 635/667 nm fluorescence, primary screen (AID 1120); conditions: higher = more signal;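 further: probe is a biotin-tagged antibody raised against NOTCH3 rather than NOTCH3 protein; score merges spot fluorescence near 667 nm with spot signal to noise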
[14] = probe aNOTCH2 binding on compound microarray – biochemical, small-molecule microarray, 635/667 nm fluorescence, primary screen (AID 1121); conditions: higher = more signal;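 further: score merges feature fluorescence read at 667 nm with its signal to noise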
[15] = target: Carbonic anhydrase 2 (Homo sapiens) (UniProt P00918); test: compounds binding carbonic anhydrase 2 – biochemical, small-molecule microarray, Alexa647-labelled CAII, profiling panel (AID 1122); conditions: CAII-A647 binding fluorescence, higher = more signal
[16] = COS7 lysate on small-molecule microarray, probe aHis, 635 nm (AID 1123); conditions: COS7 cell lysate, fluorescence, higher = more signal;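 further: z-score combines 667nm fluorescence intensity with signal-to-noise per printed compound spot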
[17] = probe aLAP1 signal on lysate-treated microarray – cell lysate, small-molecule microarray, COS7 lysate, primary screen (AID 1124); conditions: probe aLAP1, fluorescence, higher = more signal;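 further: lysate comes from COS7 cells expressing LAP1 and is applied at 0.3 µg/mL; score merges spot fluorescence near 667 nm with signal-to-noise over triplicate slides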
[18] = test system: Sam68 (KHDRBS1); test: compounds binding KHDRBS1 protein – biochemical, small-molecule microarray, 635 nm fluorescence, primary screen (AID 1125); conditions: higher = more signal;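 further: score merges 667 nm channel intensity with signal to noise over triplicate slides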
[19] = test system: Chordin-like protein 2 (CHRDL2); test: compounds binding chordin-like 2 – biochemical, small-molecule microarray, 635 nm fluorescence, primary screen (AID 1126); conditions: fluorescence 635 nm, higher = more signal;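 further: printed compound slides probed with Chrdl2 protein at 4 µg/mL for 1 h at 4 C; score merges 667 nm emission intensity with signal to noise over three replicate slides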
[20] = target: Concanavalin-A (Canavalia ensiformis) (UniProt P02866); test: compounds binding concanavalin A lectin – biochemical, small-molecule microarray, Alexa647 label, 635 nm, artefact control for SMM control protein annotation, primary screen (AID 1127); conditions: ConA-A647 binding fluorescence, higher = more signal;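 further: z combines 667 nm emission intensity with signal-to-noise across three replicate slides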
Sequence of Concanavalin-A (Canavalia ensiformis) (P02866 whole entry, looked up): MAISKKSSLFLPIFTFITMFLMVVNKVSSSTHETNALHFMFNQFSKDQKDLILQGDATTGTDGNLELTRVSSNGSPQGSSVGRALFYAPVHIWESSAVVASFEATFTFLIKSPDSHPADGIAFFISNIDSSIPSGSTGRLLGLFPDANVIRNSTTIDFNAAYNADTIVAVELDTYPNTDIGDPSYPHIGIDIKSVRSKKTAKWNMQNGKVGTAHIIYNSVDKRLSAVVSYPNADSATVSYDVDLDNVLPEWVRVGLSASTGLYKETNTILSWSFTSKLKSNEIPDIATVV

Row | SMILES | composite z-score [1] | z-score [2] | composite z-score [3] | composite z-score [4] | composite z-score [5] | composite z-score [6] | composite z-score [7] | composite z-score [8] | composite z-score [9] | composite z-score [10] | composite z-score [11] | composite Z-score [12] | composite z-score [13] | composite z-score [14] | composite z-score [15] | composite z-score [16] | composite z-score [17] | composite z-score [18] | composite z-score [19] | composite z-score [20]
1 | O=C1N(Cc2ccccc2)c2ccccc2[C@H]2OC(c3ccc(OCCCO)cc3)=N[C@@]12Cc1ccccc1 | 1.03 | -2.48 | -0.116 | 0.244 | -0.0364 | 0.067 | 1.06 | 0.798 | 0.498 | 1.81 | -0.465 | 1.19 (inactive) | 0.0271 | -0.131 | 0.606 | 2.42 | 1.1 | 1.3 | 0.41 | 1.06
2 | C=CCC(OC(C)=O)[C@@H]1[C@@H](N(Cc2cc3ccccc3o2)C(=O)Cc2ccc(OC)cc2)c2cc(OCCCO)ccc2N1C(=O)Cc1ccc(OC)cc1 (stereo not given in full) | -0.133 | 0.028 | -0.0735 | -0.211 | 0.158 | -0.0981 | -0.0626 | -0.303 | -0.0544 | 0.673 | -0.477 | -0.188 (inactive) | -0.0711 | -0.153 | 0.426 | -0.188 | 0.107 | -0.0765 | 0.208 | -0.395
3 | CCCCC(O)C1C=CC2C(=O)NC(=O)C2N1Nc1ccccn1 (stereo not given) | -0.382 | -1.11 | 0.132 | -0.0937 | -0.466 | -0.1 | 0.25 | 0.289 | 0.233 | 0.275 | 0.082 | 0.0557 (inactive) | -0.155 | 0.0377 | 0.885 | -0.234 | 0.386 | -1.01 | -0.0858 | 0.344
4 | COC(=O)[C@@]1(Cc2ccccc2CN=[N+]=[N-])COC(c2ccc(OCCCO)cc2)=N1 | -0.273 | -0.221 | -2.75 | -0.759 | 0.0354 | -0.292 | 1.69 | 0.199 | 0.202 | 3.02 | 0.426 | 0.978 (inactive) | -0.425 | -0.0959 | 0.0365 | 2.27 | -0.365 | 0.424 | -2.4 | -1.38
5 | COc1ccc(C#Cc2ccc3c(c2)[C@]2(C(=O)N3)[C@H](c3ccc(OCCO)cc3)N3[C@H](c4ccccc4)[C@H](c4ccccc4)OC(=O)[C@H]3[C@@H]2C(=O)O)cc1 | 1.46 | -1.3 | 0.362 | -0.17 | -0.893 | -0.0028 | -0.0999 | 1.81 | 0.523 | 0.485 | -0.0067 | -0.221 (inactive) | 1.18 | -0.0907 | 0.653 | 3.18 | 0.811 | 1.3 | 0.234 | 0.761
6 | CN(C)CCCNC(=O)[C@@H]1c2ccccc2C(=O)N(C2Cc3ccccc3C2)[C@H]1c1ccc(CO)cc1 | 1.1 | -1.9 | -0.625 | -0.0693 | -0.875 | 0.0436 | 0.0766 | 0.467 | 0.814 | 0.438 | 0.274 | 0.0516 (inactive) | -0.45 | 0.197 | 0.505 | 0.132 | 0.682 | 1.3 | -0.0701 | 0.491
7 | CCOC(=O)C1=C(C(=O)OCC)N(S(=O)(=O)CC[Si](C)(C)C)[C@H](c2ccccc2)CC1 | 1.3 | -2.8 | -0.171 | 0.435 | 0.161 | 0.0307 | -0.164 | 0.118 | 0.356 | 1.23 | 0.565 | -0.463 (inactive) | 0.112 | -0.075 | 0.443 | 0.727 | -0.102 | 1.3 | -0.0267 | 1.14
8 | COC(=O)[C@@]1(Cc2ccc(F)cc2)[C@H]2c3cc(C(=O)N(C)C)n(CCn4cc([N+](=O)[O-])nc4C)c3C[C@H]2CN1C(=O)c1ccccc1 | 0.81 | -0.112 | -0.831 | 0.892 | 0.378 | -0.003 | 0.631 | 1.08 | 1.49 | 0.0533 | 0.781 | -0.133 (inactive) | 0.0203 | 0.107 | 0.477 | 2.02 | 0.317 | 0.155 | -0.187 | 0.294
9 | COC(=O)C(CC#Cc1ccc2c(c1)[C@]1(C(=O)N2)[C@H](c2ccc(O)cc2)N2[C@H](c3ccccc3)[C@H](c3ccccc3)OC(=O)[C@H]2[C@@H]1C(=O)N1CCc2cc(OC)c(OC)cc2C1)C(=O)OC | 0.85 | -0.163 | 0.737 | 0.267 | -0.521 | 0.324 | 0.383 | -0.23 | 1.25 | 1.55 | -0.1 | 0.33 (inactive) | 0.0032 | -0.125 | 0.366 | 1.72 | 1.05 | 1.32 | 0.64 | 1.12
10 | COC(=O)[C@H](Cc1ccc(O)cc1)N1CC2=CCCC=C[C@@H]2[C@H]1[C@H](O)Cc1ccccc1 | -0.615 | -0.798 | 0.45 | -0.197 | -0.757 | -0.157 | -0.138 | -0.292 | 0.0548 | 0.0212 | 0.293 | -0.223 (inactive) | -0.0319 | -0.0772 | 0.669 | 0.16 | -0.0126 | -0.163 | 0.706 | 0.295
11 | CCC(CC)C(O)C1C=CC2C(=O)N(C)C(=O)C2N1N1CCCCC1 (stereo not given) | 1.43 | -0.481 | 0.692 | 1.68 | -0.263 | 0.0229 | 0.0381 | 1.57 | 0.103 | 1.2 | 0.999 | -0.175 (inactive) | 0.499 | 0.0477 | 0.755 | 2.5 | 0.502 | 1.31 | 0.0277 | 1.13

Reference: PubChem BioAssay
